Assay results: PubChem BioAssay (NCI)
Compounds without any hit were thinned out: in the full panel of roughly 83,000, 20% have a hit.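 For each line, cells grew in 96-well plates with the test compound present at a single concentration for 48 hours.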 A number with no mark means an inactive call. The source made the active and inactive calls. How the source made its calls: active means growth percent below 10; inactive means the rest.

Assays:
Test in all cases: NCI-60 one-dose screen, 48 h (100 = growth as untreated, 0 = no growth, -100 = all killed)
Conditions in all cases: 10 µM unless noted
T-47D breast = system: T-47D breast
BT-549 breast = system: BT-549 breast
MDA-MB-435 melanoma = system: MDA-MB-435 melanoma
SW-620 colon = system: SW-620 colon
MCF7 breast = system: MCF7 breast
HCT-116 colon = system: HCT-116 colon
HCC-2998 colon = system: HCC-2998 colon
KM12 colon = system: KM12 colon

Row | Compound | growth (T-47D breast) | growth (BT-549 breast) | growth (MDA-MB-435 melanoma) | growth (SW-620 colon) | growth (MCF7 breast) | growth (HCT-116 colon) | growth (HCC-2998 colon) | growth (KM12 colon)
1 | O=C1OC2C(I)C3CC2C1C3c1ccccc1 (stereo unspecified) | 95.2% | 152% | 131% | 96.1% | 109% | 96.8% | 105% | 108%
2 | CC(C)n1cc2c(N)ncnc2n1 | 93.9% | 101% | 98.6% | 110% | 102% | 102% | 122% | 111%
3 | C=CC[N+]1(CCO)CCN=C1CCCCCCCCCCCCC (stereo unspecified) | -39.2% (active) | -10.2% (active) | -78.1% (active) | -72.3% (active) | -72.3% (active) | -95.1% (active) | -91.1% (active) | -83.2% (active)
4 | O=C(Nc1ccc(F)cc1)Nc1ccc(CCO)cc1 | 104% | 108% | 97.4% | 108% | 109% | 94.7% | 108% | 108%
5 | COC1C/C(=N\O)C2OC(c3ccccc3)OCC2O1 (stereo unspecified) | 103% | 105% | 102% | 105% | 102% | 97.9% | 110% | 121%
6 | O=C(CCCN1CCOCC1)Nc1ccc(Cn2nnc3c2C(=O)c2nnn(Cc4ccc(NC(=O)CCCN5CCOCC5)cc4)c2C3=O)cc1 | -16.5% (active) | 42.6% | -78.9% (active) | 30.2% | -58.6% (active) | 0.281% (active) | 13.1% | 65.3%
7 | CC1CN(Cc2ccco2)C(=S)N(c2ccccc2)C1=O (stereo unspecified) | 83.1% | 94.6% | 100% | 102% | 102% | 88.9% | 113% | 99.9%
8 | C/C(=C(/c1ccc(O)cc1)c1ccc(Cl)cc1)c1ccccc1 | -13.5% (active) | -78.9% (active) | -93.1% (active) | -71.4% (active) | -63.3% (active) | -69.4% (active) | -74.9% (active) | -86.2% (active)
9 | CCOC(=O)N1CCN(c2nc(Nc3cc(C)[nH]n3)c3ccccc3n2)CC1 | 37.4% | 56.8% | 14% | 41.8% | 27.5% | 34.1% | 69% | 21.4%
10 | CCN(CC)CCCNc1cccc2c(SCc3ccccc3)ccnc12 | 103% | 74.8% | -27.9% (active) | 55% | 98.6% | 75% | 25.4% | 34%
11 | O=C1CC(c2nc3ccccc3[nH]2)CN1C1CCCCC1 (stereo unspecified) | 95.6% | 97.7% | 107% | 106% | 89.7% | 109% | 98.7% | 107%
12 | CC/C=C\C[C@H](O)C/C=C1/C(=O)C=C[C@@H]1C/C=C\CCCC(=O)NC | -0.635% (active) | -4.05% (active) | 15.2% | 7.47% (active) | 8.89% (active) | -65% (active) | -90.7% (active) | -44.3% (active)
13 | CC1=C(NCCN2CCCC2)C(=O)c2c(OCc3cccc(Cl)c3)cccc2C1=O | 59.9% | 14.5% | 61.8% | 85.1% | 57.5% | 43.9% | 84.4% | 81%
14 | CCCCCCCCCCCCCC(=O)C(C)N (stereo unspecified) | -30.2% (active) | 66.9% | 78.5% | 80.4% | 34% | 59.2% | 55.1% | 22.1%
15 | O=C1c2cc3c(cc2-c2c1c1cc(Cl)c(Cl)cc1c(=O)n2C[C@H](O)CO)OCO3 | -20.2% (active) | -10.3% (active) | -24.8% (active) | 12.7% | -0.37% (active) | -25.4% (active) | -5.57% (active) | -21% (active)
16 | O=C1/C(=C/c2ccc(Cl)c(Cl)c2)CN(C(=O)CCN2CCC(=NO)CC2)C/C1=C\c1ccc(Cl)c(Cl)c1 | -79.9% (active) | -87.9% (active) | -93.8% (active) | -62.9% (active) | -53.8% (active) | -47.1% (active) | -77.1% (active) | -80.9% (active)

Row | Compound | growth (T-47D breast) | growth (BT-549 breast) | growth (MDA-MB-435 melanoma) | growth (SW-620 colon) | growth (MCF7 breast) | growth (HCT-116 colon) | growth (HCC-2998 colon) | growth (KM12 colon)
17 | N#CC1=C(N)Oc2c(ccc3ccccc23)C1c1cccs1 (stereo unspecified) | 64.3% | 25% | -31% (active) | 23.8% | 7.97% (active) | 8.25% (active) | 16.7% | 4.37% (active)
18 | CCCCN(CCCC)Cc1c(C)[nH]c2cc(OC)ccc2c1=O | 95.7% | 108% | 104% | 101% | 94.8% | 95.2% | 94.6% | 104%
19 | COc1ccc(-c2cc(-c3ccc(N(C)C)cc3)nc(NC(=O)c3ccncc3)n2)cc1 | 88.9% | 104% | 104% | 98.7% | 78% | 94% | 100% | 97.8%
20 | COc1cc(NC(N)=NCC(C)(C)COc2ccc(C(F)(F)F)cc2)cnc1C#N | 30.3% | 75.4% | 61.1% | 69.9% | 32.5% | 37.7% | 18.9% | 57.6%
21 | CC/C=C\C[C@H](O)C/C=C1/C(=O)C=C[C@@H]1C/C=C\CCCC(N)=O | 1.28% (active) | -12.6% (active) | 23.5% | 5.37% (active) | 7.66% (active) | -69% (active) | -73.6% (active) | -38.7% (active)
22 | CCN(CC)Cc1cc(Nc2c3ccc(Cl)cc3nc3c(C)cccc23)ccc1O | -70.5% (active) | -54.3% (active) | -89.6% (active) | -14% (active) | -61.6% (active) | -73.2% (active) | -95% (active) | -45.4% (active)
23 | COc1cc(-c2c3c(nc4c2c(C)nn4-c2ccccc2)-c2ccccc2C(=O)C3=O)cc(OC)c1OC | 72.4% | 68.4% | -0.815% (active) | 86.2% | 57.7% | 51.5% | 71.1% | 80.8%
24 | O=[N+]([O-])c1cccc(-c2nc3sccn3c2-c2ccnc(NCCCNS(=O)(=O)c3cccc(F)c3)n2)c1 | -13.4% (active) | -16.8% (active) | -19.4% (active) | 22.9% | -18.9% (active) | 7.77% (active) | 65.6% | -10.6% (active)
25 | Nc1cc2nc3ccccc3sc-2cc1=O | 71.1% | 63.1% | -68.2% (active) | 84.7% | 44.3% | 72.7% | 100% | 80.8%
26 | CCCCCC(=O)N(CCCC)CCCC | 109% | 102% | 89.4% | 117% | 123% | 108% | 111% | 109%
27 | O=C1Nc2c(ccc(Cl)c2Cl)/C1=C/c1cc(Br)c(O)c(Br)c1 | 54.8% | 29.2% | -29.4% (active) | 36.1% | 52.8% | 58.4% | 68.7% | 32.5%
28 | CCN(CC)CCCC(C)Nc1ccnc2c(OC)cccc12 (stereo unspecified) | 119% | 118% | 118% | 115% | 101% | 112% | 115% | 113%
29 | CN1CCN(Cc2ccc(NC(=O)c3cncc(C#Cc4cnc(N)c5cccnc45)c3)cc2C(F)(F)F)CC1 | 26.2% | 38.9% | 7.67% (active) | 1.78% (active) | 26.8% | 3.52% (active) | 30.2% | 8.81% (active)
30 | c1ccc(Sc2ncnc3ccccc23)cc1 | 63.8% | 51.6% | 38.1% | 84.9% | 63.8% | 72% | 107% | 86.1%
31 | COc1ccc(S(=O)(=O)NCCNc2nccc(-c3c(-c4cccc([N+](=O)[O-])c4)nc4sccn34)n2)cc1 | 44.4% | 72.1% | 77.9% | 128% | 61.3% | 90% | 128% | 44.8%
32 | O=C(CCCCN1CCOCC1)Nc1ccc(Cn2nnc3c2C(=O)c2nnn(Cc4ccc(NC(=O)CCCCN5CCOCC5)cc4)c2C3=O)cc1 | -50.5% (active) | -94.7% (active) | -77% (active) | -50.1% (active) | -51.7% (active) | -91% (active) | -62.3% (active) | -36.2% (active)
